Rows were chosen to be rich in hits. Some 3.4% of all compounds tested hit in one or more screens of this group.
ADAM17 inh – inhibitors of human ADAM17 | P78536 | recombinant ADAM17, EDANS/DABCYL FRET peptide cleavage | inhibition, % at 6.95 µM | 0.83% of 370,000 active | AID 720648;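 active = inhibition above the mean of compounds lying between control limits plus 3 SD, set per campaign, cut at about 8.5% in these data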;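 note: 0% = DMSO-only wells as the low control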
KLK7 zymogen act – proKLK7 (human) activation, primary screen. P49862. purified proKLK7, EDANS-DABCYL substrate fluorescence; 100% is mature enzyme control, 0% vehicle. activation, % at 7 µM. 0.9% of 370,000 active. AID 652039;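 active = activation above the mean of all tested compounds plus 3 SD, computed per campaign excluding outliers beyond control limits, cut at about 13% in these data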
PLCg1 inh – inhibitors of human phospholipase C gamma1; 0.84% of 370,000 active; AID 720700; purified PLC-gamma1, fluorogenic substrate, fluorescence; inhibition, % at 12.2 µM; P19174; in the data active = inhibition above about 9.5%
sPLA2-III inh – Blocks human group III sPLA2 activity; inhibition, % at 12.2 µM; AID 743126; 0.56% of 370,000 active; Q9NZ20; QFRET BODIPY PC-A2 liposome hydrolysis, fluorescence;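 active = inhibition above mean plus 3 SD of compounds lying within the high and low control bounds, cut at about 19% in these data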;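 note: 0% = median of test compound wells and 100% = no enzyme DMSO wells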
ADAM10 inh – inhibits human ADAM10 | O14672 | recombinant ADAM10, EDANS/DABCYL FRET peptide cleavage, 3 h | inhibition, % at 7 µM | 0.62% of 370,000 active | AID 720582;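 active = inhibition above a per-campaign cutoff equal to the mean of compounds falling between control-based bounds plus 3 SD, cut at about 20% in these data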;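 note: 0% = DMSO wells while the 100% control is not disclosed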
PLCb3 inh – inhibitors of human phospholipase C beta3. 0.18% of 370,000 active. AID 720704. Purified PLC-beta3, fluorogenic substrate, fluorescence. inhibition, % at 12.2 µM; in the data active = inhibition above about 11%;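 note: 0% = median of compound wells on plate and 100% = full blocker control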
Target sequence (Q01970 whole entry, looked up): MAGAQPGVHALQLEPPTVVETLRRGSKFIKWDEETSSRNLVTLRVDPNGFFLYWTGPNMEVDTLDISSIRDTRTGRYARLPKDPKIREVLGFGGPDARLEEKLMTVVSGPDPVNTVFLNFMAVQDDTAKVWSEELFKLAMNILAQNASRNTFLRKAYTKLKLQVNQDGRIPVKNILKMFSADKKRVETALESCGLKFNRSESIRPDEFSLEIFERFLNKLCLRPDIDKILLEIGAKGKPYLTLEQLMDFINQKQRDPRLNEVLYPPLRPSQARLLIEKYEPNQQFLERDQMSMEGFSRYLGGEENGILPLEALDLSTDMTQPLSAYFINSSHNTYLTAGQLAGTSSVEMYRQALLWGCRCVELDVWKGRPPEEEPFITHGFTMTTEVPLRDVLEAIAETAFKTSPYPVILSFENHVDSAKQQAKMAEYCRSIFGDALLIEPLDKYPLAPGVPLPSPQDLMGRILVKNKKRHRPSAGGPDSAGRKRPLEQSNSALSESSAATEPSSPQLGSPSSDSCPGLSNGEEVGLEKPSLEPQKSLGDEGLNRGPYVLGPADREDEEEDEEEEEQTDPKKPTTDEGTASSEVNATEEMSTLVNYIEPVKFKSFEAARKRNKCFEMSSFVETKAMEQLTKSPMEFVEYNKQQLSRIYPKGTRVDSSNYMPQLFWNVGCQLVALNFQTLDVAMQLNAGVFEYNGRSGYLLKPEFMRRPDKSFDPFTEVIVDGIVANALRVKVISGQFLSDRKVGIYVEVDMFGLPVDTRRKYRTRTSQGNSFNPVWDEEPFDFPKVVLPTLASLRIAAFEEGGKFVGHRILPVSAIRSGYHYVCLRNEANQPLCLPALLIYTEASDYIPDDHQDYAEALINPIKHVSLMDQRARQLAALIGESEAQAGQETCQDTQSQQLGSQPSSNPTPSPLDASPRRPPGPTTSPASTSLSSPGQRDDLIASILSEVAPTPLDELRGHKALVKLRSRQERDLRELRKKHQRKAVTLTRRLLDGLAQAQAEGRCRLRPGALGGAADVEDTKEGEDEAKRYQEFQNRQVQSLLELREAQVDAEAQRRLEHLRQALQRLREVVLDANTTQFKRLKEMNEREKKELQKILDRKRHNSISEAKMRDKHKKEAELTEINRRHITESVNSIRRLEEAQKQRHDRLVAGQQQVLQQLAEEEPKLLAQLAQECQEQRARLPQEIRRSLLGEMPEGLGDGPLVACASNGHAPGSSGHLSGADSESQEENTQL
ADAM10 confirm – human ADAM10 inhibition, confirmation | AID 743208 | shares compounds with ADAM10 inh | inhibition, % at 6.95 µM | ADAM10 QFRET peptide cleavage, EDANS fluorescence | 1% of 2,100 active;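 active = inhibition above about 20% chosen separately for each screening run, limit read from the data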;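 note: 0% = DMSO wells and 100% = marimastat wells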
ADAM17 counter – ADAM17 inhibition, counter-screen for ADAM10 exosite hits | shares compounds with ADAM10 inh | ADAM17 QFRET peptide cleavage, EDANS fluorescence | inhibition, % at 6.95 µM | 0.5% of 2,100 active | AID 743214;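 active = mean triplicate inhibition above the solvent-only control wells' mean plus 3 SD, cut at about 12% in these data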;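 note: 0% = DMSO wells and 100% = marimastat wells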
The depositor's hits bear a star.

Results for CN(C)CCCN1c2ccc([N+](=O)[O-])cc2CCc2cc([N+](=O)[O-])ccc21 ?
ADAM17 inh: 8; KLK7 zymogen act: 0; PLCg1 inh: -7; sPLA2-III inh: -7; ADAM10 inh: 23*; PLCb3 inh: -8; ADAM10 confirm: 0; ADAM17 counter: 1

Results for COc1ccc(C=NNC(=O)Cc2cc(=O)[nH][nH]2)c(OC)c1 ?
ADAM17 inh: -4; KLK7 zymogen act: 0; PLCg1 inh: -39; sPLA2-III inh: 4; ADAM10 inh: -3; PLCb3 inh: -2

How did Cc1ccc(-n2c(COc3ccccc3)nnc2SCC(=O)Nc2ccc3c(c2)OCO3)cc1 do in these assays?
ADAM17 inh: 8; KLK7 zymogen act: 0; PLCg1 inh: 3; sPLA2-III inh: -25; ADAM10 inh: 20*; PLCb3 inh: 0; ADAM10 confirm: 4; ADAM17 counter: 1

How did O=C(N[C@@H](Cc1cccnc1)C(=O)N1CCC[C@H]1C(=O)NC1CCCC1)C1CCCC1 do in these assays?
ADAM17 inh: -2; KLK7 zymogen act: 0; PLCg1 inh: -4; sPLA2-III inh: 6; ADAM10 inh: -2; PLCb3 inh: 2

How did COCCn1c(-c2ccc(NC(C)=O)cc2)nc2c1c(=O)[nH]c(=O)n2CC(C)C do in these assays?
ADAM17 inh: -81; KLK7 zymogen act: -1; PLCg1 inh: -64; sPLA2-III inh: 4; ADAM10 inh: -179; PLCb3 inh: -101

Results for COC(=O)c1ccc(N2CCN(C(=O)C3CC3)CC2)c([N+](=O)[O-])c1 ?
ADAM17 inh: -3; KLK7 zymogen act: 0; PLCg1 inh: 2; sPLA2-III inh: -1; ADAM10 inh: 4; PLCb3 inh: 6

What do the screens show for `Cc1cc(C)c(OCC(=O)Nc2ccc(NC(=O)c3ccco3)cc2)c([N+](=O)[O-])c1`?
ADAM17 inh: -1; KLK7 zymogen act: 0; PLCg1 inh: 1; sPLA2-III inh: 4; ADAM10 inh: -9; PLCb3 inh: 0

Results for COc1ccc(C(=O)CCC(=O)N2CCN(c3cccc(Cl)c3)CC2)cc1 ?
ADAM17 inh: 2; KLK7 zymogen act: 0; PLCg1 inh: 4; sPLA2-III inh: -2; ADAM10 inh: -1; PLCb3 inh: -2

Results for COc1cc(NC(=O)C2CCN(S(=O)(=O)c3cccc4nonc34)CC2)cc(OC)c1 ?
ADAM17 inh: 3; KLK7 zymogen act: 0; PLCg1 inh: 6; sPLA2-III inh: -15; ADAM10 inh: 23*; PLCb3 inh: 2; ADAM10 confirm: -1; ADAM17 counter: 0

How did FC(F)(F)Oc1cccc(Cn2ccc3ccc(-c4ccc5ccn(Cc6cccc(OC(F)(F)F)c6)c5c4)cc32)c1 do in these assays?
ADAM17 inh: -10; KLK7 zymogen act: -1; PLCg1 inh: -49; sPLA2-III inh: 0; ADAM10 inh: -24; PLCb3 inh: -57

Results for Cc1ccc(N(C(C)C(=O)Nc2cc(Cl)ccc2Oc2ccccc2)S(C)(=O)=O)cc1 (stereo not given) ?
ADAM17 inh: 8; KLK7 zymogen act: 0; PLCg1 inh: 2; sPLA2-III inh: -21; ADAM10 inh: 22*; PLCb3 inh: 4; ADAM10 confirm: 7; ADAM17 counter: 2

How did O=C(Nc1ccccc1)c1nc[nH]c1C(=O)NCc1ccccc1 do in these assays?
ADAM17 inh: 8; KLK7 zymogen act: 1; PLCg1 inh: 2; sPLA2-III inh: -7; ADAM10 inh: 24*; PLCb3 inh: 1; ADAM10 confirm: 2; ADAM17 counter: 1

Results for O=[N+]([O-])c1ccc(Nc2ccccc2O)c2nonc12 ?
ADAM17 inh: 4; KLK7 zymogen act: 2; PLCg1 inh: -2; sPLA2-III inh: -6; ADAM10 inh: 20*; PLCb3 inh: -14; ADAM10 confirm: 0; ADAM17 counter: 0

What do the screens show for `COc1ccc(NC(=O)CN(Cc2ccccc2)Cc2ccccc2)cc1S(N)(=O)=O`?
ADAM17 inh: -1; KLK7 zymogen act: 0; PLCg1 inh: -3; sPLA2-III inh: -3; ADAM10 inh: 6; PLCb3 inh: -2

How did COc1ccccc1CCC(=O)Nc1cccc(S(=O)(=O)N2CCCCCC2)c1 do in these assays?
ADAM17 inh: 7; KLK7 zymogen act: 0; PLCg1 inh: 3; sPLA2-III inh: -45; ADAM10 inh: 23*; PLCb3 inh: -2; ADAM10 confirm: 2; ADAM17 counter: 0

What do the screens show for `COC(=O)[C@]12C[C@H](CC(=O)NCCc3ccccc3OC)C(=O)N(Cc3ccccc3)C1=C[C@H](COCc1ccccc1)O[C@@H]2C`?
ADAM17 inh: 2; KLK7 zymogen act: 0; PLCg1 inh: 0; sPLA2-III inh: -18; ADAM10 inh: 7; PLCb3 inh: 0

What do the screens show for `O=C(Nc1ccc(S(=O)(=O)Nc2nccs2)cc1)/C(=C/c1ccccc1Cl)NC(=O)c1ccccc1`?
ADAM17 inh: 8; KLK7 zymogen act: 0; PLCg1 inh: 2; sPLA2-III inh: -21; ADAM10 inh: 32*; PLCb3 inh: -4; ADAM10 confirm: 1; ADAM17 counter: 0

How did O=C(COc1ccc(Cl)cc1Cl)OCC(=O)N1CCCc2ccccc21 do in these assays?
ADAM17 inh: 8; KLK7 zymogen act: 0; PLCg1 inh: 5; sPLA2-III inh: -10; ADAM10 inh: 21*; PLCb3 inh: 0; ADAM10 confirm: 4; ADAM17 counter: 0

What do the screens show for `COc1ccc(-n2c(SCC(=O)N3CCCCC3C)nnc2-c2ccncc2)cc1` (stereo not given)?
ADAM17 inh: -1; KLK7 zymogen act: 1; PLCg1 inh: -2; sPLA2-III inh: 2; ADAM10 inh: -3; PLCb3 inh: 1

What do the screens show for `COc1ccc(C2NC(=O)c3ccccc3N2)cc1COc1ccc(NC(C)=O)cc1` (stereo not given)?
ADAM17 inh: -360; PLCg1 inh: -328; sPLA2-III inh: -7; ADAM10 inh: inactive; PLCb3 inh: -473

What do the screens show for `O=S1(=O)c2c(F)cccc2O[C@@H](COCc2ccccc2)CN1CCc1ccc(F)cc1`?
ADAM17 inh: 9; KLK7 zymogen act: 0; PLCg1 inh: 3; sPLA2-III inh: -13; ADAM10 inh: 21*; PLCb3 inh: 1; ADAM10 confirm: 5; ADAM17 counter: 1

Results for CCCCN(C(=O)c1ccccc1Br)C(c1ccc(OC)cc1)c1nc2ccccc2[nH]1 (stereo not given) ?
ADAM17 inh: 7; KLK7 zymogen act: 0; PLCg1 inh: 1; sPLA2-III inh: -7; ADAM10 inh: 21*; PLCb3 inh: -1; ADAM10 confirm: 3; ADAM17 counter: 1
